# Unmarked numbers belong to inactive results.
# Assay: budding yeast growth changes without added modifier – OD600, strain BY4716, 24 h, basal condition, primary screen (AID 1173)
# Details: S. cerevisiae BY4716 growth, OD600, 24 h; higher = more signal, called active from +8 up or from −8 down
row,Compound,z-score
1,COC(=O)[C@H](C)NC(=O)CC=C[C@@H](C)[C@@H]1C=C[C@H](O)[C@@H](CO)O1,0.104
2,C[C@H]1CC[C@@H](C(=O)O)N[C@@H]1c1cccc(N2CCCC2=O)c1,-0.281
3,CO[C@@H]1[C@H](O)CO[C@H]1C=Cc1ccccc1,-1.05
4,COC(=O)[C@H](C)NC(=O)CCC1CC(OC(=O)NCCc2ccc(F)cc2)CC2(CCCC(COC(=O)NCc3ccccc3)O2)O1 (some centres not stated),1.45
5,CC(C)CON=C1C[C@@H](O)[C@@H](O)[C@@H]2[C@@H]3C(=O)N(c4ccc(F)cc4F)C(=O)[C@@H]3CC[C@@H]12,-1.98
6,O=C1C=C[C@@H](O)[C@@H]2[C@@H]3C(=O)N(Cc4ccc5c(c4)OCO5)C(=O)[C@@H]3CC[C@@H]12,0.516
7,CC[C@@H](c1ccccc1)n1c(=O)n2n(c1=O)[C@H]1[C@H](O)[C@@H]3O[C@@H]3C(=NOCc3ccccc3)[C@H]1CC2,-1.04
8,CC(=O)OC[C@H]1O[C@H](CC=NOC[C@@H](O)COCc2ccco2)C=C[C@@H]1OC(C)=O,0.0523
9,C[C@H]1C=CCC(=O)OC[C@H](C)C(=O)N2CCC[C@H]2C(=O)OC1,-0.18
10,CC(C)CON=C1C[C@@H](O)[C@@H](O)[C@@H]2[C@@H]3C(=O)N(Cc4ccc5c(c4)OCO5)C(=O)[C@@H]3CC[C@@H]12,0.793
11,CCOC(=O)CCN1C(=O)[C@H]2[C@H]3[C@H](O)[C@H](O)CC(=NNC(=O)OCC)[C@H]3CC[C@H]2C1=O,-1.01
12,CC(=O)OC[C@H]1O[C@@H](ON=C2[C@H]3CCn4c(=O)n(-c5ccccc5)c(=O)n4[C@H]3[C@H](O)[C@@H]3O[C@H]23)[C@H](OC(C)=O)[C@@H](OC(C)=O)[C@@H]1OC(C)=O,-0.499
13,CCOC(=O)[C@H](CC(C)C)NC(=O)CCC1CC(OC(=O)NCc2ccc3c(c2)OCO3)CC2(CCCC(COC(=O)NCCOC)O2)O1 (some centres not stated),-0.383
14,O=C1C[C@@H](O)[C@@H](O)[C@@H]2[C@@H]3C(=O)N(c4ccc(F)cc4F)C(=O)[C@@H]3CC[C@H]12,0.021
15,CCOC(=O)CCN1C(=O)[C@H]2[C@@H]3C(=CC[C@H]2C1=O)C(=O)[C@H]1O[C@H]1[C@H]3O,-0.894
16,O=C1CCCC=C1C(O)C1CCCCC1 (configuration not stated),-0.143
17,CCN1C(=O)[C@H]2[C@H]3[C@H](O)[C@H](O)CC(=NOC[C@@H](O)[C@H]4O[C@@H]5OC(C)(C)O[C@@H]5[C@H]4O)[C@@H]3CC[C@H]2C1=O,-0.569
18,COc1ccc(COC(=O)NN=C2C[C@@H](O)[C@@H](O)[C@@H]3[C@@H]4C(=O)N(Cc5ccccc5)C(=O)[C@@H]4CC[C@@H]23)cc1,0.18
19,C[C@H]1CC[C@H]2C(=O)OC(COc3ccc(C(C)(C)C)cc3)CN2[C@@H]1c1ccc(Br)cc1 (some centres not stated),-4.88
20,COCCNC(=O)OCC1CCCC2(CC(OC(=O)NCc3cccc4ccccc34)CC(CCC(=O)N[C@@H](C)C(=O)OC)O2)O1 (some centres not stated),-0.0524
21,CC(C)CON=C1[C@H]2CCn3c(=O)n(C)c(=O)n3[C@H]2[C@H](O)[C@@H]2O[C@H]12,0.0789
22,CO[C@H]1COC(=O)[C@H](CCSC)NC(=O)CC=C[C@@H](C)[C@H](OC)COC(=O)[C@@H](OCc2ccccc2)C=C[C@@H]1C,-0.41
23,CC(CCN1CCCCc2nc(C)c(C)cc21)=NOC[C@@H](O)[C@H]1O[C@@H]2OC(C)(C)O[C@@H]2[C@H]1O,-0.546
24,CC(C)(C)N1C(=O)[C@H]2[C@H]3[C@H](O)[C@H](O)CC(=NOC[C@@H](O)COCc4ccco4)[C@@H]3CC[C@H]2C1=O,0.382
25,C=CC[C@@H]1C=C[C@H](ON=C2C[C@@H](O)[C@@H](O)[C@@H]3[C@@H]4C(=O)N(CC)C(=O)[C@@H]4CC[C@@H]23)[C@@H](CO)O1,-0.099
26,CCOC(=O)NN=C1C[C@@H](O)[C@@H](O)[C@@H]2[C@@H]3C(=O)N(CC)C(=O)[C@@H]3CC[C@H]12,0.467

# Assay: viability profiling in MM1S myeloma cells – cell-based, resazurin fluorescence, basal, 24 h, PK04 Diversity Set, profiling panel (AID 1174);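 note: MM1S multiple myeloma cell line; test concentration not given here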
# Details: higher = more signal, called active from +8 up or from −8 down
row,Compound,z-score
1,COC(=O)[C@H](C)NC(=O)CCC1CC(OC(=O)NCc2cccc3ccccc23)CC2(CCCC(COC(=O)NCCc3ccccc3OC)O2)O1 (some centres not stated),-0.232
2,CO[C@@H](C(C)C)[C@@H](C)C1OC(=O)CC1O (some centres not stated),-0.766
3,COc1ccc(COC(=O)NN=C2C[C@@H](O)[C@@H](O)[C@@H]3[C@@H]4C(=O)N(C[C@@H]5CCCO5)C(=O)[C@@H]4CC[C@H]23)cc1,0.0829
4,COC(=O)[C@H](C)NC(=O)CCC1CC(OC(=O)NCCc2ccc(F)cc2)CC2(CCCC(COC(=O)NCCc3ccccc3OC)O2)O1 (some centres not stated),0.173
5,CON=C(C)CCN1CCCCc2nc(C)c(C)cc21,0.183
6,CC(C)C(=O)N[C@H]1CCCN1C(=O)C=Cc1ccccc1,-0.46
7,C#CCCCON=C1C[C@@H](O)[C@@H](O)[C@@H]2[C@@H]3C(=O)N(C[C@@H]4CCCO4)C(=O)[C@@H]3CC[C@@H]12,0.0893
8,COc1ccc(COC(=O)NN=C2C[C@@H](O)[C@@H](O)[C@@H]3[C@@H]4C(=O)N(C5CCCCC5)C(=O)[C@@H]4CC[C@@H]23)cc1,-0.489
9,CCOC(=O)[C@H](CC(C)C)NC(=O)CCC1CC(OC(=O)NCc2ccc3c(c2)OCO3)CC2(CCCC(COC(=O)NCCc3ccc(Cl)cc3)O2)O1 (some centres not stated),0.984
10,CC(CCC(=O)OC[C@H]1O[C@H](C#Cc2ccccc2)C=C[C@@H]1Oc1ccc(C)cc1)=NO[C@@H](C)c1cc(-c2c(C)cc(C)cc2C)no1,0.281
11,COC(=O)[C@H](C)NC(=O)CC=C[C@@H](C)[C@@H]1C=C[C@H](O)[C@@H](CO)O1,-0.543
12,C[C@H]1CC[C@@H](C(=O)O)N[C@@H]1c1cccc(N2CCCC2=O)c1,-0.0691
13,CO[C@@H]1[C@H](O)CO[C@H]1C=Cc1ccccc1,0.841
14,COC(=O)[C@H](C)NC(=O)CCC1CC(OC(=O)NCCc2ccc(F)cc2)CC2(CCCC(COC(=O)NCc3ccccc3)O2)O1 (some centres not stated),1.05
15,CC(C)CON=C1C[C@@H](O)[C@@H](O)[C@@H]2[C@@H]3C(=O)N(c4ccc(F)cc4F)C(=O)[C@@H]3CC[C@@H]12,0.88
16,O=C1C=C[C@@H](O)[C@@H]2[C@@H]3C(=O)N(Cc4ccc5c(c4)OCO5)C(=O)[C@@H]3CC[C@@H]12,0.966
17,CC[C@@H](c1ccccc1)n1c(=O)n2n(c1=O)[C@H]1[C@H](O)[C@@H]3O[C@@H]3C(=NOCc3ccccc3)[C@H]1CC2,-2.51
18,CC(=O)OC[C@H]1O[C@H](CC=NOC[C@@H](O)COCc2ccco2)C=C[C@@H]1OC(C)=O,0.166

row,Compound,z-score
1,C[C@H]1C=CCC(=O)OC[C@H](C)C(=O)N2CCC[C@H]2C(=O)OC1,-0.0106
2,CC(C)CON=C1C[C@@H](O)[C@@H](O)[C@@H]2[C@@H]3C(=O)N(Cc4ccc5c(c4)OCO5)C(=O)[C@@H]3CC[C@@H]12,0.61
3,CCOC(=O)CCN1C(=O)[C@H]2[C@H]3[C@H](O)[C@H](O)CC(=NNC(=O)OCC)[C@H]3CC[C@H]2C1=O,0.137
4,CC(=O)OC[C@H]1O[C@@H](ON=C2[C@H]3CCn4c(=O)n(-c5ccccc5)c(=O)n4[C@H]3[C@H](O)[C@@H]3O[C@H]23)[C@H](OC(C)=O)[C@@H](OC(C)=O)[C@@H]1OC(C)=O,-0.718
5,CCOC(=O)[C@H](CC(C)C)NC(=O)CCC1CC(OC(=O)NCc2ccc3c(c2)OCO3)CC2(CCCC(COC(=O)NCCOC)O2)O1 (some centres not stated),0.982
6,O=C1C[C@@H](O)[C@@H](O)[C@@H]2[C@@H]3C(=O)N(c4ccc(F)cc4F)C(=O)[C@@H]3CC[C@H]12,-0.175
7,CCOC(=O)CCN1C(=O)[C@H]2[C@@H]3C(=CC[C@H]2C1=O)C(=O)[C@H]1O[C@H]1[C@H]3O,-5.48
8,O=C1CCCC=C1C(O)C1CCCCC1 (configuration not stated),-0.254
9,CCN1C(=O)[C@H]2[C@H]3[C@H](O)[C@H](O)CC(=NOC[C@@H](O)[C@H]4O[C@@H]5OC(C)(C)O[C@@H]5[C@H]4O)[C@@H]3CC[C@H]2C1=O,-2.69
10,COc1ccc(COC(=O)NN=C2C[C@@H](O)[C@@H](O)[C@@H]3[C@@H]4C(=O)N(Cc5ccccc5)C(=O)[C@@H]4CC[C@@H]23)cc1,0.259
11,C[C@H]1CC[C@H]2C(=O)OC(COc3ccc(C(C)(C)C)cc3)CN2[C@@H]1c1ccc(Br)cc1 (some centres not stated),0.283
12,COCCNC(=O)OCC1CCCC2(CC(OC(=O)NCc3cccc4ccccc34)CC(CCC(=O)N[C@@H](C)C(=O)OC)O2)O1 (some centres not stated),0.343
13,CC(C)CON=C1[C@H]2CCn3c(=O)n(C)c(=O)n3[C@H]2[C@H](O)[C@@H]2O[C@H]12,0.0226
14,CO[C@H]1COC(=O)[C@H](CCSC)NC(=O)CC=C[C@@H](C)[C@H](OC)COC(=O)[C@@H](OCc2ccccc2)C=C[C@@H]1C,-0.059
15,CC(CCN1CCCCc2nc(C)c(C)cc21)=NOC[C@@H](O)[C@H]1O[C@@H]2OC(C)(C)O[C@@H]2[C@H]1O,-1.03
16,CC(C)(C)N1C(=O)[C@H]2[C@H]3[C@H](O)[C@H](O)CC(=NOC[C@@H](O)COCc4ccco4)[C@@H]3CC[C@H]2C1=O,0.0017
17,C=CC[C@@H]1C=C[C@H](ON=C2C[C@@H](O)[C@@H](O)[C@@H]3[C@@H]4C(=O)N(CC)C(=O)[C@@H]4CC[C@@H]23)[C@@H](CO)O1,-0.415
18,CCOC(=O)NN=C1C[C@@H](O)[C@@H](O)[C@@H]2[C@@H]3C(=O)N(CC)C(=O)[C@@H]3CC[C@H]12,-2.97

# — PubChem BioAssay
